S-ASM inh: inhibitors of human secretory acid sphingomyelinase. P17405. AID 504937. actives 0.006% (n = 340,000). Potency, µM (series often up to 57.5 µM), for the others: top-dose activity change, negative = inhibition, hits mostly inhibitors. placental ASM, HMU-PC fluorogenic substrate, 60 min
Target sequence (P17405 47-631 limits assumed): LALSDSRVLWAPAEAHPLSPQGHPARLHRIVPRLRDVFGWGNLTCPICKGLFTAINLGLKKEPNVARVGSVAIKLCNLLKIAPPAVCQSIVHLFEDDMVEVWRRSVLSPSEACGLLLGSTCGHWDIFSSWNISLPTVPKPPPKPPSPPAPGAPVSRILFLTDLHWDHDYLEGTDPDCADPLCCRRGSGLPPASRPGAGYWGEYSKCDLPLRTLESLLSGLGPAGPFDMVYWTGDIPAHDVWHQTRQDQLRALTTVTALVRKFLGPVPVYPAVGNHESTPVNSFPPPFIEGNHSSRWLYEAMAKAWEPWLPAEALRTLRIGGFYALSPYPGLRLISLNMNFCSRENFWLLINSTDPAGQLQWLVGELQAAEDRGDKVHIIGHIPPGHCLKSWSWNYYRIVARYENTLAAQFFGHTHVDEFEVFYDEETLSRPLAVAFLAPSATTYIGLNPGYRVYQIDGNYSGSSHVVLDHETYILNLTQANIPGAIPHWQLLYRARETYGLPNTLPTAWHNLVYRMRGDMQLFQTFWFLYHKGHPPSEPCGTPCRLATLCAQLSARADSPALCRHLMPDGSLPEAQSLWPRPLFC
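qHTS format. ASM enzyme prepared from human placenta hydrolyses the fluorogenic substrate HMU-PC0 (9 uM final) over 60 min at 37 °C after a 10 min compound preincubation.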
Tb PFK block: blocks T. brucei phosphofructokinase; actives 0.17% (n = 330,000); T. brucei PFK, ADP-Glo luminescence; Potency, µM (top dose mostly 57.5 µM), for the others: top-dose activity, negative = inhibition, usual class: inhibitors; O15648; AID 485367;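 note: 0% = uninhibited 1x PFK enzyme wells and -100% = no-enzyme wells; nearly all actives have a fitted effect of over 60% in size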
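Activity is normalized to no-enzyme wells (full inhibition) and 1.25 nM enzyme wells (no inhibition). Reaction: 0.5 mM F6P, 0.1 mM ATP, 45 min RT, ADP-Glo luminescence; concentration-response curves fitted and classed by quality.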
PLK1 PBD block: blocks phosphopeptide binding to human PLK1 polo-box domain. P53350. actives 2.8% (n = 360,000). AID 720504. Potency, µM, inactives show max response, negative = inhibition, most hits filed as inhibitors. Plk1 PBD binding of FITC phosphopeptide, fluorescence polarization; note: series mostly up to about 57 µM; % is set by controls: 0 for no effect and ±100 for the full control effect; nearly all actives have a fitted effect of over 65% in size
TDP1 block: blocks human tyrosyl-DNA phosphodiesterase 1. Q9NUW8. recombinant TDP1, AlphaScreen DNA substrate cleavage. Potency, µM (titrated, usually from 130 µM), without a hit: at the top dose activity change, negative = inhibition, hits mostly inhibitors. actives 0.28% (n = 350,000). AID 485290; note: % is set by controls: 0 for no effect and ±100 for the full control effect; nearly all actives have a fitted effect of over 40% in size
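Recombinant E. coli-expressed Tdp1 (1 nM) preincubated with compound 15 min at RT, then 5'-biotin/3'-phosphotyrosine-FITC DNA substrate (15 nM) added for 5 min. AlphaScreen beads (10 ug/ml) added, 10 min RT; tyrosine-FITC cleavage read as signal loss.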
VDR inhibitor: blocks the human vitamin D receptor. P11473. VDR-SRC2-3 peptide fluorescence polarization, 2 h. Potency, µM, inactives show max response, negative = inhibition, most hits filed as inhibitors. actives 0.93% (n = 400,000); note: % is set by controls: 0 for no effect and ±100 for the full control effect
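Two reagent solutions held at 4 deg C in the dark were dispensed, compounds pinned at 23 nl, and the mixture incubated 2 h at room temperature. Read-out: fluorescence polarization of VDR–SRC2-3 peptide binding.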
Pin1 inh: blocks the human prolyl isomerase Pin1 | Q13526 | Pin1 FP peptide displacement, HiFluor488, 10 min | Potency, µM (doses to about 115 µM), inactives show at the top dose activity, negative = inhibition, hits mostly inhibitors | actives 0.009% (n = 390,000) | AID 504891; active = well fitted inhibition curve with a large enough effect in the polarisation, with a control signal flat, not every such curve was filed as active; inconclusive = small, poorly fitted or top-dose-only effect, or effect the other way, or a change in a side signal; inactive = no such curve, though single readings can be large or run the other way; the % refers to the polarisation; note: % is set by controls: 0 for no effect and ±100 for the full control effect
Active calls of the source: *; ? = inconclusive; / = no result given; ! = not active in a repeat; [ ] = remark or other dose. This is a sample that favours compounds with a hit; in the whole collection about 3.1% have one here. Unless noted, calls come from the whole dose curve; as a rule, active = well fitted curve in the direction sought with a large enough effect; inconclusive = small, poorly fitted or top-dose-only effect, or another doubt; inactive = no such curve, though single readings can be large; an effect the other way counts as inactive or inconclusive. Potency is the fitted concentration of half-maximal effect.

SMILES	S-ASM inh	Tb PFK block	PLK1 PBD block	TDP1 block	VDR inhibitor	Pin1 inh
CCOCCc1nnc(NC(=O)c2cccc(F)c2)s1	3%	0%	27µM*	1%	-6%	-1%
NCCN(Cc1ccc(Cl)c(Cl)c1)c1ccc(Br)cn1	/	/	/	/	7%	-1%
CCn1c(CSc2nc3ccccc3s2)n[nH]c1=S	2%	0%	-14%	7%	10%	3%
CC(NS(=O)(=O)c1ccccc1)C(=O)Nc1nccs1 (stereo unspecified)	4%	-1%	21µM*	6%	0%	14%
S=c1[nH]nc(Nc2cccc(Cl)c2)s1	-2%	-22%	-22%	11%	-1%	0%
O=C(CSc1ncccc1C(=O)Oc1ccccc1Cl)Nc1ccccc1Cl	/	/	/	8%	-11%	3%
O=C(O)CSc1sc(=S)sc1SCC(=O)O	-1%	12%	27µM*	-1%	6%	?
COc1ccc(/C=C2/SC(=S)N(NS(=O)(=O)c3ccc(C)cc3)C2=O)cc1	-24%	5%	24µM*	9%[0.0935 µM]	-8%	?
COC(=O)c1ccc2nc(NC(=O)C(C)C)sc2c1	7%	-1%	-2%	1%	-9%	-6%
Cc1ccc(-c2c(C(=O)N3CCN(c4cccc(C)c4)C(C)C3)oc(=O)c3ccccc23)cc1 (stereo unspecified)	/	/	/	2%	-6%	25%
COc1cc(/C=C2/S/C(=N/S(=O)(=O)c3ccccc3)NC2=O)c([N+](=O)[O-])cc1OC	10%	-4%	27µM*	8%	-8%	?
COc1cc(OC)c(OC)cc1CN1CCc2nc(Nc3ccc4c(c3)OCCO4)ncc2C1	/	/	/	4%	3%	3%
O=C(CN1C(=O)/C(=C/c2ccco2)SC1=S)Nc1ccc(C(=O)O)c(O)c1	42%	11%	13µM*	/	9%	34%
CN(CC(=O)Nc1ccc(N2CCOCC2)cc1)CC(=O)Nc1ccc(N2CCOCC2)cc1	1%	-7%	-14%	/	-4%	-3%
Cc1csc(NC(=O)CSc2nc3sc(C)c(C)c3c(=O)[nH]2)n1	1%	0%	2.4µM*	-2%	?	68%
Cc1ccc(-c2cc(-c3n[nH]c(=S)o3)c3ccccc3n2)cc1	-1%	0%	27µM*	3%	-11%	2%
CCc1ccc(N=C2NC(=O)/C(=C/c3cc(Br)c(OCC(=O)O)c(OC)c3)S2)cc1	15%	-16%	30µM*	-8%	?	/
O=C(c1cccnc1Cl)N1CCOCC1	1%	2%	19µM*	-3%	?	-7%
CN1C(=O)c2ccccc2C(C(=O)O)C1c1cccc(F)c1 (stereo unspecified)	2%	2%	30µM*	-3%	4%	-9%
CCCCC/C=C\C\C=C/C=C/C=C/[C@@H](SCC(NC(=O)CCC(N)C(=O)O)C(=O)NCC(=O)O)[C@@H](O)CCCC(=O)O (stereo partly specified)	/	/	/	4%	-8%	/
COC(=O)c1sc(N2C(=O)C(O)=C(C(=O)c3ccc(C)o3)C2c2ccco2)nc1C (stereo unspecified)	4%	-2%	30µM*	0%	-12%	14%
O=C(COc1ccc(F)cc1)Nc1ccccc1C(=O)OCc1cc(=O)n2nc(C3CC3)sc2n1	/	/	/	1%	11%	18%
C[C@@H]1CN([C@@H](C)CO)C(=O)Cc2cc(NC(=O)Nc3ccc4c(c3)OCO4)ccc2O[C@@H]1CN(C)C(=O)NC1CCCCC1	7%	1%	-17%	4%	-18%	1%
CNC(=O)/C(C#N)=C\c1ccc(CNS(=O)(=O)c2ccc(Cl)cc2)o1	7%	1%	17µM*	-1%	?	-1%
COc1cc(/C=N/Nc2nncn2N)ccc1OCc1c(C)no[n+]1[O-]	0%	-4%	2%	0%	1%	-3%
SMILES	S-ASM inh	Tb PFK block	PLK1 PBD block	TDP1 block	VDR inhibitor	Pin1 inh
O=C1CCc2cc(S(=O)(=O)Nc3ccc4c(c3)CCC4)ccc2N1	/	/	/	-1%	/	2%
O=[N+]([O-])c1ccc(CNc2cccc(Cl)c2)s1	-1%	7.6µM*	-17%	/	-5%	0%
O=C(Nc1c(C(=O)N2CCN(c3ccc(F)cc3)CC2)oc2ccccc12)c1c(F)cccc1F	/	/	/	7%	4%	0%
COC(=O)CC1Oc2ccccc2N(Cc2ccc(C)cc2)C1=O (stereo unspecified)	-5%	-4%	27µM*	0%	2%	-2%
COc1ccc(-c2nc3c(c4c2C[C@H](c2ccccc2)OC4)CN(S(=O)(=O)c2ccc4c(c2)OCCN4C)CC3)c(C)c1	/	/	/	9%[21 µM]	/	/
CCCSC1=N/C(=C\c2ccc([N+](=O)[O-])o2)C(=O)S1	-9%	-20%	7.5µM*	?	79µM*	/
CCc1ccc(N(CC)C(=O)c2ccc3c(=O)n4c(nc3c2)CCCCC4)cc1	/	/	/	5%	-9%	-1%
Cn1c(COc2ccccc2)nnc1SCC(=O)Nc1nnc(C2CC2)s1	0%	/	30µM*	/	-17%	?
Cc1cccc(C)c1-n1nnnc1C1(C)CCC(=O)N1CCCn1ccnc1 (stereo unspecified)	/	/	-13%	/	/	/
Cc1ccc2c(Br)cc(Br)c(O)c2n1	/	/	/	6%	-3%	/
O=C(Oc1ccccc1C(=O)Nc1ccccc1)c1ccc(Br)c([N+](=O)[O-])c1	-22%	-3%	?	6%	50µM*	50%
O=C(COc1ccccc1)Nc1nc(-c2cccnc2)cs1	1%	-5%	-18%	-2%	8%	13%
N#Cc1c(NC(=S)NC(=O)c2ccccc2)sc2c1CCC2	-1%	-1%	?	2%	?	4%
O=C1CCCC2=C1C(c1ccc(Cl)cc1)N=C(Nc1nc3ccccc3o1)N2 (stereo unspecified)	/	/	/	1%	-3%	5%
O=C(/C=C/c1ccc(NC(=O)c2ccccc2-c2ccccc2C(=O)O)cc1)c1ccccc1	85%	-8%	-16%	-7%	20µM*	?
Cc1ccc(-n2c(N)c(-c3nc4ccccc4n3C)sc2=S)cc1	-3%	-7%	5.3µM*	6%	?	?
CCCC1(C)C(C#N)(C#N)C1(C#N)C#N	/	/	/	/	10µM*	/
CC(C)(C)c1ccc(C(=O)CCCN2CCC(OC(c3ccccc3)c3ccccc3)CC2)cc1	/	/	/	2%	2%	/

Compound activity as filed in PubChem.
